# From PubChem
# A selection: hits, their analogues and other compounds. The true share with any hit is near 6.7%.
# C diff HTS – C. difficile growth inhibition; Clostridium difficile clinical isolate growth, OD600, 24 h; hits give low values; growth activity, negative = inhibition, % at 16 µg/mL (by protocol); actives 0.25% (n = 86,000); AID 1259249;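 active = mean growth activity at or below -80% and every replicate also at or below -80%; inconclusive = mean at or below -80% but some replicate above -80%; inactive = mean growth activity above -80%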;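 also: 0% = DMSO wells and -100% = levofloxacin 16 µg/mL wells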
# Pf Dd2 growth – inhibitors of Plasmodium falciparum Dd2 growth | AID 1159554 | actives 2.3% (n = 94,000) | P. falciparum Dd2 growth, SYBR Green, 72 h; hits give low values | activity change, % at 10 µM; in the data active = activity change below about -80%; inconclusive = no clear call, values can overlap the other calls
# T cruzi growth-1 – T. cruzi proliferation inhibition; T. cruzi beta-gal in NIH3T3, GalScreen luminescence, 90 h; inhibition, % at 8.34 µM; actives 5.9% (n = 77,000); AID 624255;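 active = mean inhibition above about 93%, with at least 55% of replicates each passing it, limit read from the data, passing the limit was not always enough; inconclusive = only one of those two conditions holds; inactive = neither condition holds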
# T cruzi growth-2 – Trypanosoma cruzi proliferation inhibition | shares compounds with T cruzi growth-1 | T. cruzi beta-gal in NIH3T3, GalScreen luminescence, 90 h | inhibition, % at 8.35 µM | actives 72% (n = 5,600) | AID 651739;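 active = mean replicate inhibition above about 95% and at least 55% of replicates individually reaching it, limit read from the data; inconclusive = only one of the two criteria is met; inactive = neither criterion is met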
# T cruzi growth-3 – Trypanosoma cruzi proliferation inhibition. inhibition, % at 2.09 µM. actives 21% (n = 5,600). AID 651740. T. cruzi beta-gal in NIH3T3, GalScreen luminescence, 90 h. shares compounds with T cruzi growth-1;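 active = mean inhibition above about 95%, with at least 55% of replicates also reaching it, limit read from the data; inconclusive = meets just one of the two conditions; inactive = meets neither condition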;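 also: plate controls were neutral control median for no effect and positive control median for full effect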
# NIH3T3 tox – cytotoxicity in mouse NIH/3T3 fibroblasts. shares compounds with T cruzi growth-1. NIH/3T3 viability, CellTiter-Glo ATP luminescence, 90 h. cytotoxicity (signal decrease), % at 8.35 µM. actives 14% (n = 5,600);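 active = mean signal decrease across replicates above about 35% based on untreated-well scatter, with enough replicates individually passing, limit read from the data; inconclusive = no rule stated though some were filed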;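 also: 0% = median of neutral control wells and 100% = median of positive control wells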
# NIH3T3 tox 2 – kills mouse NIH/3T3 fibroblasts; shares compounds with T cruzi growth-1; NIH/3T3 viability, CellTiter-Glo ATP luminescence, 90 h; inhibition, % at 24.9 µM; actives 56% (n = 5,600);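 active = mean loss of cell viability signal at or above a set limit, and enough replicates individually reaching it; inconclusive = meets only the mean limit or only the replicate share; inactive = meets neither condition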;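 also: 0% = median of neutral control wells and 100% = median of positive control wells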
# Numbers without * were called inactive; ? = inconclusive; . = no result shown.
SMILES,C diff HTS,Pf Dd2 growth,T cruzi growth-1,T cruzi growth-2,T cruzi growth-3,NIH3T3 tox,NIH3T3 tox 2
C[C@H](CO)N1C[C@H](C)[C@@H](CN(C)Cc2ccc(C(=O)O)cc2)Oc2cc(/C=C/c3ccccc3)ccc2S1(=O)=O,-3,-26,51,.,.,.,.
Cc1ccccc1-c1ccc2c(c1)O[C@H](CN(C)C(=O)Nc1ccccc1)[C@@H](C)CN([C@@H](C)CO)S2(=O)=O,-10,-41,92*,102*,56,?,64*
Cc1cccc(-c2ccc([C@@H]3[C@@H](CO)N4CCCCN(C(=O)c5ccc6c(c5)OCO6)C[C@H]34)cc2)c1,0,3,106*,104*,35,26,103*
O=C(Nc1ccc(F)cc1)N1C[C@@H]2N[C@H](C1)C2c1ccc(-c2cccnc2)cc1 (stereo partly drawn),-5,-53,.,.,.,.,.
C[C@H]1CN([C@@H](C)CO)C(=O)c2cc(NS(=O)(=O)c3cn(C)cn3)ccc2O[C@@H]1CN(C)S(C)(=O)=O,.,25,67,.,.,.,.
C[C@@H]1CCCCO[C@H](CN(C)Cc2ccc(Cl)c(Cl)c2)[C@@H](C)CN([C@@H](C)CO)C(=O)c2cc(NC(=O)Nc3cccc4ccccc34)ccc2O1,-12,-90*,125*,101*,116*,18,-3
O=C(NC1CCC1)[C@@H]1[C@@H](CO)[C@@H]2Cn3c(ccc(-c4ccccc4F)c3=O)[C@H]1N2C(=O)CC1CC1,1,1,64,.,.,.,.
C[C@@H]1CN([C@@H](C)CO)S(=O)(=O)c2ccc(C#Cc3ccccn3)cc2O[C@@H]1CN(C)C(=O)C1CC1,-4,11,35,.,.,.,.
C[C@H](CO)N1C[C@H](C)[C@H](CN(C)Cc2ccc(C(F)(F)F)cc2)Oc2ccc(NC(=O)Cc3cn(C)c4ccccc34)cc2CC1=O,5,-34,101*,107*,19,20,?
COc1ccc(CN(C)C[C@@H]2Oc3ccc(NC(=O)CCC(F)(F)F)cc3CC(=O)N([C@H](C)CO)C[C@@H]2C)cc1,1,6,28,.,.,.,.
CN(C)CC(=O)N1CCCCN2[C@H](C1)[C@H](c1ccc(-c3cccnc3)cc1)[C@@H]2CO,4,-57,108*,97*,2,2,0
C[C@@H]1CCCCO[C@H](CN(C)Cc2ccc3c(c2)OCO3)[C@H](C)CN([C@H](C)CO)C(=O)c2cc(NC(=O)Nc3ccc4c(c3)OCO4)ccc2O1,.,-78,80,.,.,.,.
COCC(=O)N1CC2(CN(Cc3ccccc3)C2)c2c([nH]c3cc(OC)ccc23)[C@H]1CO,-6,8,.,.,.,.,.
C[C@@H]1CCCCO[C@H](CN(C)Cc2ccc(C(F)(F)F)cc2)[C@H](C)CN([C@H](C)CO)C(=O)c2cc(NC(=O)Nc3cccc4ccccc34)ccc2O1,-2,-68,?,105*,117*,13,10
O=C(NCCc1ccccc1)[C@H]1[C@H](CO)[C@H]2Cn3c(cccc3=O)[C@@H]1N2C(=O)C1CCCC1,4,4,79,.,.,.,.
CC(=O)N1CCCCN2[C@H](CO)[C@H](c3ccc(C#Cc4ccccc4F)cc3)[C@H]2C1,-10,-25,31,.,.,.,.
O=C(C[C@H]1C=C[C@@H](NC(=O)Nc2cc(F)ccc2F)[C@H](CO)O1)NCc1ccncn1,2,7,-13,.,.,.,.
COc1ccc(CN(C)C[C@@H]2Oc3ccc(NC(=O)Nc4cccc5ccccc45)cc3C(=O)N([C@@H](C)CO)C[C@@H]2C)cc1,17,-4,-20,.,.,.,.
C[C@@H]1CN([C@@H](C)CO)S(=O)(=O)c2ccc(C#CC3CC3)cc2O[C@H]1CN(C)C(=O)C1CCC1,-7,-41,84,.,.,.,.
C[C@H]1CN([C@@H](C)CO)S(=O)(=O)c2ccc(C#CC3CCCC3)cc2O[C@@H]1CN(C)C(=O)Nc1cc(F)ccc1F,9,-8,.,.,.,.,.
Cc1ccc(S(=O)(=O)Nc2ccc3c(c2)C(=O)N([C@H](C)CO)C[C@H](C)[C@H](CN(C)S(=O)(=O)c2ccccc2)OCCCC[C@@H](C)O3)cc1,-3,-34,45,.,.,.,.
CO[C@H]1CN(C)C(=O)c2cc(NC(=O)c3ccc(F)cc3)ccc2OC[C@@H](C)N(C(=O)c2ccc(F)cc2)C[C@@H]1C,.,-39,-30,.,.,.,.
